These results are taken from PubChem BioAssay (NCI).

Test [1] is described as follows: NCI Yeast Anticancer Drug Screen. Data for the rad50 strain (AID 155).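 Note: 0% = growth of vehicle-only cultures of the same strain.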 The conditions noted are these: S. cerevisiae rad50 strain growth inhibition; at 50.0 µM; hits give high values. The essentials: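 Compounds were tested on a yeast strain with an engineered DNA damage repair alteration; the reported value is growth inhibition normalised to vehicle treatment.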

The nature of test [2]: NCI Yeast Anticancer Drug Screen. Data for the mec2-1 strain (AID 157). The conditions noted are these: S. cerevisiae mec2-1 strain, at 50.0 µM, hits give high values. The method, boiled down:
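Yeast mec2-1 mutant treated with compound. Readout: growth inhibition vs vehicle controls.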

Test [3] in a line: NCI Yeast Anticancer Drug Screen. Data for the sgs1 mgt1 strain (AID 161).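 Note: 0% = growth of cultures given vehicle only.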 The following applies: S. cerevisiae sgs1 mgt1 strain, at 50.0 µM, hits give high values. The method, boiled down:
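Genetically altered yeast, compound exposure, growth inhibition relative to vehicle.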

A short description of test [4]: NCI Yeast Anticancer Drug Screen. Data for the cln2 rad14 strain (AID 165).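 Note: 0% = growth equal to vehicle treated cultures.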 The following applies: S. cerevisiae cln2 rad14 strain, at 50.0 µM, hits give high values. The method, boiled down: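 cln2 rad14 yeast strain; compound exposure; growth inhibition read vs vehicle controls.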
A short description of test [5]: NCI Yeast Anticancer Drug Screen. Data for the bub3 strain (AID 167). The conditions noted are these: S. cerevisiae bub3 mutant strain, at 50.0 µM, hits give high values. The essentials: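 Growth of a checkpoint-deficient yeast mutant is measured after compound exposure. Values represent inhibition relative to vehicle.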
Test [6] can be described thus: NCI Yeast Anticancer Drug Screen. Data for the mlh1 rad18 strain (AID 175). The following applies: S. cerevisiae mlh1 rad18 strain growth inhibition; at 50.0 µM; hits give high values. The essentials:
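Yeast w/ defined DNA-repair lesions; compound exposure; growth vs vehicle controls → % inhibition.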

The structures appear in SMILES notation. Compounds without any hit were thinned out: in the full panel of roughly 79,000, 15% have a hit. Values without a mark were called inactive. The source made the active and inactive calls. Cut-off read from the data, not from the text of the source: active = growth inhibition above about 70%; inactive = the rest.

As to `O=C(COc1ccccc1)OCCCl`, the growth inhibition in test [1] was -7.8%; in test [2], -15.3%; in test [3], -15.4%; in test [4], -67.5%; in test [5], -25.8%; in test [6] it was -75.9%.
`CCc1cccc(C(C)(C)C)c1NC(=S)N/C=C(/C#N)C(N)=O`: the growth inhibition was 8.2% in test [1]; -7.45% in test [2]; 16.9% in test [3]; 13.7% in test [4]; -15.9% in test [5]; 11.8% in test [6].
As for `Oc1ccc(CN=Cc2ccccc2)cc1`, the growth inhibition in test [1] was 0.05%; in test [2] it was 3.3%; in test [3], -7.05%; in test [4], -14.9%; in test [5], -15.6%; in test [6] it was -10.1%.
In the case of `O=C(/C=C/c1cccc([N+](=O)[O-])c1)Nc1cccnc1`, the growth inhibition in test [1] is 7.55%; in test [2] it was -1.35%; in test [3], 38.9%; in test [4], -11.8%; in test [5] it was 29.9%; in test [6], 24.1%.
For the compound `CN(C)C(=S)OCC(C)(C)C`, the growth inhibition in test [1] is -1.45%; in test [2], -14.8%; in test [3], -18.3%; in test [4] it was -35.3%; in test [5], 3.4%; in test [6] it was -23.6%.
As to `CC(C)C(C)(O)C#CC(C)(O)C(C)C` (stereo not given), the growth inhibition is 1.4% in test [1]; 8.85% in test [2]; 3.25% in test [3]; -15.5% in test [4]; 23.9% in test [5]; 12.1% in test [6].
Turning to `CC(=O)OCCS(=O)(=O)c1c(Cl)c(Cl)c(Cl)c(Cl)c1Cl`, the growth inhibition is 95.7% (active) in test [1]; 97.4% (active) in test [2]; 98.9% (active) in test [3]; 93.8% (active) in test [4]; 95.7% (active) in test [5]; 97.8% (active) in test [6].
For `CC(C)C1CCC2(C)C(CCC3C4(C)CCCC32OC4=O)C1` (stereo not given), the growth inhibition in test [1] is -17.7%; in test [2], -13.6%; in test [3] it was -4.8%; in test [4] it was -27.2%; in test [5] it was -0.15%; in test [6], 23.7%.
With `O=S1c2ccc(Cl)cc2CC(SSC2Cc3cc(Cl)ccc3S(=O)c3ccccc32)c2ccccc21` (stereo not given), the growth inhibition is 18.5% in test [1]; -35.6% in test [2]; -7.65% in test [3]; 6.15% in test [4]; 10.5% in test [5]; -9% in test [6].
For `COc1ccc(CN2C(=S)SC(c3ccc(Cl)cc3)N2c2ccc(OC)cc2)cc1` (stereo not given), the growth inhibition in test [1] was -25.1%; in test [2] it was -19.6%; in test [3], -9.2%; in test [4], -37%; in test [5], -1.35%; in test [6], -19.8%.
As for `O=C(C/C(=N\NC(=O)C[n+]1ccccc1)C(=O)Nc1nc2ccc([N+](=O)[O-])cc2s1)CC(c1ccccc1)c1c(O)c2ccccc2oc1=O` (stereo not given), the growth inhibition in test [1] is 3.65%; in test [2], -15%; in test [3], -17.2%; in test [4], 1.6%; in test [5], 7.3%; in test [6], -4.85%.
Take `O=S(=O)(Nc1ccccc1Cl)c1ccc(F)cc1`: the growth inhibition was -5.85% in test [1]; -16.1% in test [2]; -6.6% in test [3]; 4.7% in test [4]; -24% in test [5]; 20.9% in test [6].
`COC(=O)Cc1nc2ccccc2o1`: the growth inhibition is 36.1% in test [1]; 9% in test [2]; 20.9% in test [3]; 37.9% in test [4]; 59.2% in test [5]; 31.5% in test [6].
`Cc1nc2cncnc2n(CCN2CCOCC2)c1=O`: the growth inhibition in test [1] was 15.1%; in test [2], 16.2%; in test [3], 23.2%; in test [4], -2.35%; in test [5], -2.45%; in test [6], 20.4%.
Consider `C=C(C)C(=O)O[C@@H]1C[C@@]2(C)O[C@@H]2C[C@H](O)/C(C)=C/[C@H]2OC(=O)C(=C)[C@@H]21`, for which the growth inhibition was -19.6% in test [1]; -33.1% in test [2]; -22.5% in test [3]; 0.35% in test [4]; -16.5% in test [5]; -43.1% in test [6].
Turning to `COc1ccc(C2SCC(=O)N2c2nncs2)cc1F` (stereo not given), the growth inhibition was 6.2% in test [1]; 1.55% in test [2]; 20.9% in test [3]; 2.9% in test [4]; 12.6% in test [5]; 20.2% in test [6].
Turning to `CCNC(=O)CCP(=O)(CCC(=O)NCC)CCC(=O)NCC`, the growth inhibition was 7.25% in test [1]; -3.05% in test [2]; 3.9% in test [3]; -4.35% in test [4]; -6.7% in test [5]; 6% in test [6].
Take `O=C(NC(=S)Nc1cccc(Cl)c1)c1ccccc1`: the growth inhibition in test [1] is 15.9%; in test [2], 26.5%; in test [3], 33.3%; in test [4], -7.3%; in test [5], 46.2%; in test [6], 12.4%.
Take `C=C1C(=O)O[C@@H]2[C@H]3O[C@]3(C)CCC=C(C)CC[C@@H]12`: the growth inhibition in test [1] was -2.7%; in test [2] it was -7.05%; in test [3] it was 2.15%; in test [4], 9.05%; in test [5] it was -11.8%; in test [6], -6.75%.
On to `COC(=O)C(=[N+]=[N-])C(=O)c1ccccc1`, for which the growth inhibition in test [1] is 10.1%; in test [2], 1.05%; in test [3], -1.3%; in test [4], 4.65%; in test [5] it was -3.6%; in test [6], 6.9%.
Turning to `COC1=C(O)C(=O)C(OC)=C(O)C1=O`, the growth inhibition was -19.5% in test [1]; -8.65% in test [2]; -13.5% in test [3]; -1.4% in test [4]; 9.75% in test [5]; -19.6% in test [6].
On to `Cc1ccc(C)c(NC(=O)/C=N/O)c1`, for which the growth inhibition was 1% in test [1]; -5.95% in test [2]; 18.5% in test [3]; 12.4% in test [4]; 2.3% in test [5]; 1% in test [6].
For the compound `O=[N+]([O-])c1cn(CCNc2c3ccccc3nc3ccccc23)cn1`, the growth inhibition was 17.4% in test [1]; -5.35% in test [2]; 20.4% in test [3]; 10.6% in test [4]; -3.85% in test [5]; 16.8% in test [6].
For the compound `Cc1cc(Cl)cc(CN(C)Cc2c(C)[nH]c(=O)[nH]c2=O)c1O`, the growth inhibition in test [1] was -31.4%; in test [2], -17.1%; in test [3] it was -17.2%; in test [4] it was 2.65%; in test [5], -0.5%; in test [6] it was -8.9%.
With `O=[N+]([O-])c1ccc(N/N=C/c2ccc(CO)cc2)c([N+](=O)[O-])c1`, the growth inhibition in test [1] is 4%; in test [2], -5.65%; in test [3], 18.1%; in test [4], -13.9%; in test [5], 6.1%; in test [6], 17.2%.
`CCOC(=O)CC[C@H](NC(=O)c1[nH]cnc1/N=N/N(C)C)C(=O)OCC`: the growth inhibition in test [1] was -24.5%; in test [2], -41.5%; in test [3], -56%; in test [4] it was 3.7%; in test [5] it was -12.1%; in test [6], -36.9%.
With `COc1cc(NCCC(=O)O)c2ncccc2c1`, the growth inhibition in test [1] was -25.1%; in test [2], -19.2%; in test [3], -41.9%; in test [4], -18.8%; in test [5], -24.2%; in test [6] it was 0.7%.
In the case of `Cc1ccc(NC(=O)CCCC(=O)C(C#N)c2nc3ccccc3s2)cc1C` (stereo not given), the growth inhibition in test [1] was 10.9%; in test [2] it was 14.6%; in test [3], -9.8%; in test [4], 0.7%; in test [5] it was -7.35%; in test [6], 15.1%.
Consider `c1ccc(B2Nc3ccccc3O2)cc1`, for which the growth inhibition in test [1] is 18.1%; in test [2], 7.05%; in test [3], 5.3%; in test [4], 18.4%; in test [5] it was 43%; in test [6], 39.5%.
For `C[C@@H]1CN(c2ccccc2)C[C@H](C)OS(=O)O1` (stereo not given in full), the growth inhibition is 2.65% in test [1]; -1.95% in test [2]; -12.8% in test [3]; -16.6% in test [4]; -6.95% in test [5]; -0.7% in test [6].
For `CCNC(=O)N(C)Cc1ccc(Cl)cc1`, the growth inhibition in test [1] is -4%; in test [2] it was 8.7%; in test [3], -11.6%; in test [4], -71.5%; in test [5], -8.95%; in test [6], -5.1%.
`C/C=C/c1nc2c(c(=O)n(C)c(=O)n2C)n1C`: the growth inhibition in test [1] was -8.05%; in test [2], -8.2%; in test [3] it was -6%; in test [4], -28.8%; in test [5] it was 0.95%; in test [6], 7%.
With `O=C1CC(c2ccc(Cl)cc2)NC(c2ccc(Cl)cc2)C1` (stereo not given), the growth inhibition in test [1] was 13.6%; in test [2], 2.35%; in test [3], 8.55%; in test [4], 11.2%; in test [5] it was 6.4%; in test [6], 14.8%.
Regarding `COc1ccc(C(O)C(C)C(O)(C(F)(F)F)C(F)(F)F)cc1` (stereo not given), the growth inhibition in test [1] is 70.5% (active); in test [2] it was 67.7%; in test [3], 89.3% (active); in test [4], 63.8%; in test [5], 72.7% (active); in test [6], 90% (active).
`COc1ccc2c(c1OC)C1CCCCC1SCC2=O` (stereo not given): the growth inhibition in test [1] is 14.4%; in test [2] it was 6.85%; in test [3] it was 0.7%; in test [4] it was 5.75%; in test [5], 12.5%; in test [6], -16.4%.
For the compound `CCN(CC)CCOc1ccc2ccccc2c1C(Cc1ccccc1)NCCO` (stereo not given), the growth inhibition in test [1] is -13.2%; in test [2], 1.95%; in test [3], -20.2%; in test [4], -19.6%; in test [5], 3%; in test [6], 3.05%.
For `CCN(CC)C(=O)c1ccccc1C`, the growth inhibition in test [1] is 17.2%; in test [2], -2.65%; in test [3], -9.7%; in test [4], 6.7%; in test [5], -3.85%; in test [6] it was 0.45%.
Take `Cc1cccc(Cl)c1NC(=O)COc1ccc(Cl)cc1`: the growth inhibition is 5.75% in test [1]; 5.75% in test [2]; 38.2% in test [3]; 1.65% in test [4]; 30.9% in test [5]; 26.2% in test [6].
Regarding `CCC(=O)c1ccc(O)c(C)c1`, the growth inhibition is 4.85% in test [1]; -2.9% in test [2]; 0.2% in test [3]; -2.6% in test [4]; 37.7% in test [5]; 2.45% in test [6].
Turning to `CCN(CCOC(=O)Nc1ccc(Cl)cc1)C(=O)Nc1ccc(Cl)cc1`, the growth inhibition is -1.75% in test [1]; -36.8% in test [2]; 16.4% in test [3]; 2.8% in test [4]; -8.55% in test [5]; -18.2% in test [6].
